Where “and” joins values, the source holds several entries; their conditions need not be identical. Equal entries are not always repeated. Inconclusive results are not listed. Calls of active or inactive are those of the source. The calls were made as follows, unless noted: active = hit-call score of the fitted dose curve at least 0.9, where 1 is the maximum; inconclusive = response in the unintended direction; inactive = score below 0.9.
How the values were obtained:
[1] = biological target: guinea pig Sigma Receptor, Non-selective Binding, SIGMAR1 (gene 100135589) (UniProt Q60492); assay: NVS_OR_gSIGMA_NonSelective: NovaScreen (NVS) Nuclear Receptor Binding Assay for guinea pig Sigma Receptor, Non-selective Binding (AID 2283367)
guinea pig Sigma Receptor, Non-selective Binding, SIGMAR1 (gene 100135589), sequence (Q60492 whole entry, looked up): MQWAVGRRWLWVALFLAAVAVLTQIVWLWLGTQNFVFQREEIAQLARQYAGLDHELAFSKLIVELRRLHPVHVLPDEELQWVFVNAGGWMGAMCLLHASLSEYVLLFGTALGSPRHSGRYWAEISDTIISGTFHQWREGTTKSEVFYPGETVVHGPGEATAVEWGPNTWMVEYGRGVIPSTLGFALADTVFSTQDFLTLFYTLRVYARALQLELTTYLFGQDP
Summary of the method: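 Guinea pig brain membranes, cell-free radioligand binding; read 1 h after dosing by filter-based scintillation counting. Loss of signal vs DMSO baseline taken as displacement. Primary screen single concentration 25 uM in duplicate; actives retested in concentration series.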

[2] = biological target: Agonist Androgen Response Element (ARE), AR (gene 367) (UniProt P10275); assay: OT_AR_ARELUC_AG_1440: Odyssey Thera (OT) 24-hour CHO-K1 Luciferase Assay for Agonist Androgen Response Element (ARE) (AID 2283379)
Summary of the method: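 Seed CHO-K1 cells; dose compounds for 24 h; add D-luciferin plus ATP in PBS; read luminescence. Signal increase relative to vehicle defines agonist activity, with at least 3 replicate wells per sample.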

[3] = biological target: Estrogen receptor beta (Homo sapiens) (UniProt Q92731); assay: OT_ER_ERbERb_1440: Odyssey Thera (OT) 24-hour HEK293T Protein-Complementation Assay for Estrogen Receptor-beta/-beta Homodimer (AID 2283380);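 also: fluorescence gain from ER beta LBD homodimer complementation read by laser scanning cytometry; scored as signal increase over DMSO baseline for both agonists and antagonists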
Estrogen receptor beta (Homo sapiens), sequence (Q92731 whole entry, looked up, the tested form may be a part): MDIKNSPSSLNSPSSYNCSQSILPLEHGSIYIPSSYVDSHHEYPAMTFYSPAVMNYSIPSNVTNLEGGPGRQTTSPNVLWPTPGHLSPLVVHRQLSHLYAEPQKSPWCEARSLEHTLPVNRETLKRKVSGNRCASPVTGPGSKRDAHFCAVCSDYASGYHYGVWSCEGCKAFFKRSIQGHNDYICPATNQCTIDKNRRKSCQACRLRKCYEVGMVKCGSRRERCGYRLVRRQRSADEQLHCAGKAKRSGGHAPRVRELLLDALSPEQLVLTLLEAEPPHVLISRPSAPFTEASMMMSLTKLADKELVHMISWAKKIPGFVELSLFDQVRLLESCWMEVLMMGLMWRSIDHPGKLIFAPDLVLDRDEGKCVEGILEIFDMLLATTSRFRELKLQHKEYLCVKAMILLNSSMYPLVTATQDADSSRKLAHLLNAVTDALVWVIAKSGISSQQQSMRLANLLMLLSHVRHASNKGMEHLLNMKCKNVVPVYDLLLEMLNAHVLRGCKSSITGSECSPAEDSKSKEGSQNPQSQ
Summary of the method: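 HEK293T cells stably expressing human ER-beta LBD (aa 310-547) PCA homodimer pair, dosed 24 h; formaldehyde-fixed, Draq5-stained. Readout: increase in nuclear (agonist) or nuclear plus cytoplasmic (antagonist) fluorescence intensity versus DMSO, gain-of-signal fitting.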

[4] = biological target: Estrogen receptor (Homo sapiens) (UniProt P03372); assay: OT_ERa_GFPERaERE_0480: Odyssey Thera (OT) 8-hour HeLa Transcription Induction Assay for Estrogen Receptor (AID 2283381; active = hit-call score of the fitted dose curve at least 0.9, where 1 is the maximum; inactive = score below 0.9)
Estrogen receptor (Homo sapiens), sequence (P03372 whole entry, looked up): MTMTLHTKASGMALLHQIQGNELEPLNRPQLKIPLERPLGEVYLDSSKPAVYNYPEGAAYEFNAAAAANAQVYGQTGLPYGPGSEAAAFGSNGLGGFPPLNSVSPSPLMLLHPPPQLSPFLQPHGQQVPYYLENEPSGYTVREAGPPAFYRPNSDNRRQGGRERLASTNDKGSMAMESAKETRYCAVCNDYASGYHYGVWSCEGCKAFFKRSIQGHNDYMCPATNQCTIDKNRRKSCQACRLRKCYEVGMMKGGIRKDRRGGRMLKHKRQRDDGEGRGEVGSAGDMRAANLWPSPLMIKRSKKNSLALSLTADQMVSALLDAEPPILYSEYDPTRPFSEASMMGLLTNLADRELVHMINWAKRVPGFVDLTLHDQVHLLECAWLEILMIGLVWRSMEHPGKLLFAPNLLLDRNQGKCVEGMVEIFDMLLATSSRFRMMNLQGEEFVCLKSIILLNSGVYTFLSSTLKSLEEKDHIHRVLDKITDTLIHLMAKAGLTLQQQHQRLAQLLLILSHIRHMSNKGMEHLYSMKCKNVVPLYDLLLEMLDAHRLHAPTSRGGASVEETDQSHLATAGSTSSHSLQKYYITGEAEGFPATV
Summary of the method: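 HeLa cells expressing GFP reporter under estrogen response element, imaged 8 h after dosing. GFP induction quantified by high-content fluorescence microscopy image analysis; gain of signal fitted versus DMSO.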

[5] = biological target: Estrogen receptor (Homo sapiens) (UniProt P03372); assay: OT_ERa_GFPERaERE_0120: Odyssey Thera (OT) 2-hour HeLa Transcription Induction Assay for Estrogen Receptor (AID 2283382)
Summary of the method: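 HeLa cells were dosed for 2 h, then GFP reporter induction was quantified by fluorescence microscopy with high-content image analysis. Gain of signal fitted against DMSO baseline.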

[6] = biological target: Retinoic acid receptor RXR-alpha (Homo sapiens) (UniProt P19793); assay: OT_NURR1_NURR1RXRa_1440: Odyssey Thera (OT) 24-hour HEK293T Protein Complementation Assay for Nurr1/retinoid X receptor (RXR) (AID 2283386)
Retinoic acid receptor RXR-alpha (Homo sapiens), sequence (P19793 whole entry, looked up, the tested form may be a part): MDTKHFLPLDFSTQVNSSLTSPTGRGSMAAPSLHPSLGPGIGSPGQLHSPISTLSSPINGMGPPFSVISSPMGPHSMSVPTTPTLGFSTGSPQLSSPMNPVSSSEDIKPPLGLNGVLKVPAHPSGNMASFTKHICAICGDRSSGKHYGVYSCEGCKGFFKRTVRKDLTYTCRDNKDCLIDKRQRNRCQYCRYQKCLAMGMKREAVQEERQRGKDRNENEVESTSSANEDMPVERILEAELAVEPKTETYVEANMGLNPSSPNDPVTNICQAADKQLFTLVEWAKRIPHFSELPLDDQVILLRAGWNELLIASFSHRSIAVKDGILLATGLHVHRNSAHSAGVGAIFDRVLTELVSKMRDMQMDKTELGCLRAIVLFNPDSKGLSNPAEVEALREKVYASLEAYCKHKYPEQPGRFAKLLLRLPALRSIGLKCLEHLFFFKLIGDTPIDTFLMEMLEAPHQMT
Summary of the method: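 HEK293T protein-fragment complementation of Nurr1 and RXRα fused to reporter fragments; compounds 24 h. Fluorescence gain from reconstituted reporter fitted versus DMSO.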

[7] = biological target: Peroxisome proliferator-activated receptor gamma (Homo sapiens) (UniProt P37231); assay: OT_PPARg_PPARgSRC1_0480: Odyssey Thera (OT) 8-hour Protein-Complementation Assay for Peroxisome Proliferator-activated Receptor Gamma / SRC-1 Co-activator (AID 2283387);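 also: nuclear to cytoplasmic split Venus YFP fluorescence ratio reporting PPARg SRC-1 interaction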
Peroxisome proliferator-activated receptor gamma (Homo sapiens), sequence (P37231 whole entry, looked up, the tested form may be a part): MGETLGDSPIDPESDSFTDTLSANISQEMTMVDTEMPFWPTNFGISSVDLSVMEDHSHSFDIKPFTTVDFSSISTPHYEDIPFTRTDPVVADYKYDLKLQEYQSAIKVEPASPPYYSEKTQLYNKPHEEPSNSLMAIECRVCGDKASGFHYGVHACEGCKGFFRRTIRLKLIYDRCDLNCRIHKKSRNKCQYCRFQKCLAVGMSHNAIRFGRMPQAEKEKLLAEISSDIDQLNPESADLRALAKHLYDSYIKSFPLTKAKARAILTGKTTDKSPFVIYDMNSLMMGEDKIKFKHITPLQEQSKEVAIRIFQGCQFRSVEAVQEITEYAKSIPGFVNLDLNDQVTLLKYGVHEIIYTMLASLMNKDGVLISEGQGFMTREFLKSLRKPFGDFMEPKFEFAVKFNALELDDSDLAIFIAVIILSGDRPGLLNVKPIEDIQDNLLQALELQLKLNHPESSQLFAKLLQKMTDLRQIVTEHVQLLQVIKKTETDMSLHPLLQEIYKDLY
Summary of the method: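 Read-out: 488 nm N/C fluorescence ratio from complemented Venus YFP fragments, ≥350 cells per image, gain-of-signal fitted against DMSO baseline. Fusions of PPARg/SRC-1 with IFP1/IFP2 expressed transiently in HEK293T; compounds applied 8 h.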

[8] = biological target: Glucocorticoid receptor (Homo sapiens) (UniProt P04150); assay: NVS_NR_hGR: NovaScreen (NVS) Nuclear Receptor Binding Assay for human Glucocorticoid Receptor (GR) (AID 2283363);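 as to AC50: activity is loss of specific radioligand binding signal relative to DMSO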
Glucocorticoid receptor (Homo sapiens), sequence (P04150 whole entry, looked up): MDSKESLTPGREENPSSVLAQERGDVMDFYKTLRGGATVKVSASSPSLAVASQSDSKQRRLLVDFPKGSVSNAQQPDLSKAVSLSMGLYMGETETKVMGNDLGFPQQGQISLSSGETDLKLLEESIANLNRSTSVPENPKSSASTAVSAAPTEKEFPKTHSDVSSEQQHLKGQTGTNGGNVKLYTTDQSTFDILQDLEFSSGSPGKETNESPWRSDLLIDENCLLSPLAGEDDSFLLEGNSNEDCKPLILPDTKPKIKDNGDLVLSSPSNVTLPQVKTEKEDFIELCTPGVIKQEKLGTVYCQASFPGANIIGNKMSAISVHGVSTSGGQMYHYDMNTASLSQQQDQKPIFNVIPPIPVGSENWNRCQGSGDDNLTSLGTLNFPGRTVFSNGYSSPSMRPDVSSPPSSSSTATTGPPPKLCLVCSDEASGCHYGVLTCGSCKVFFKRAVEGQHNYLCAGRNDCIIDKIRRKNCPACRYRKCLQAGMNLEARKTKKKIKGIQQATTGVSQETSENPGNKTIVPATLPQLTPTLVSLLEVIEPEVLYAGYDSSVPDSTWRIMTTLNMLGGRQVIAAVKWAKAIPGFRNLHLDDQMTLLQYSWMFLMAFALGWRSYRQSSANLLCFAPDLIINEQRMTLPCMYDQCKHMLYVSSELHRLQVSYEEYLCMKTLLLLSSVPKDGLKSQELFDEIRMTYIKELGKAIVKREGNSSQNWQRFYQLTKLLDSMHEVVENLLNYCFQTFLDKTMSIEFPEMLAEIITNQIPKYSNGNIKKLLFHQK
Summary of the method: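 Cell-free radioligand binding with extracted receptor protein, read by filter-based scintillation counting 16 hours after dosing. Loss of specific signal versus DMSO baseline was scored. Primary screen ran in duplicate at 25 uM; actives were followed up in concentration series.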

[9] = biological target: Peroxisome proliferator-activated receptor gamma (Homo sapiens) (UniProt P37231); assay: NVS_NR_hPPARg: NovaScreen (NVS) Nuclear Receptor Binding Assay for human Peroxisome Proliferator-activated Receptor gamma (PPARg) (AID 2283370)
Summary of the method: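 Fluorescence polarization measures competitive binding to extracted PPARg in a cell-free format. Reading is taken at 2 h; activity is signal loss relative to DMSO. Screening at 25 uM in duplicate preceded confirmatory dose series.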

[10] = biological target: Bile acid receptor (Homo sapiens) (UniProt Q96RI1); assay: OT_FXR_FXRSRC1_0480: Odyssey Thera (OT) 8-hour HEK293T Protein-Complementation Assay for Farnesoid X receptor/SRC-1 Co-activator (AID 2283383)
Bile acid receptor (Homo sapiens), sequence (Q96RI1 whole entry, looked up, the tested form may be a part): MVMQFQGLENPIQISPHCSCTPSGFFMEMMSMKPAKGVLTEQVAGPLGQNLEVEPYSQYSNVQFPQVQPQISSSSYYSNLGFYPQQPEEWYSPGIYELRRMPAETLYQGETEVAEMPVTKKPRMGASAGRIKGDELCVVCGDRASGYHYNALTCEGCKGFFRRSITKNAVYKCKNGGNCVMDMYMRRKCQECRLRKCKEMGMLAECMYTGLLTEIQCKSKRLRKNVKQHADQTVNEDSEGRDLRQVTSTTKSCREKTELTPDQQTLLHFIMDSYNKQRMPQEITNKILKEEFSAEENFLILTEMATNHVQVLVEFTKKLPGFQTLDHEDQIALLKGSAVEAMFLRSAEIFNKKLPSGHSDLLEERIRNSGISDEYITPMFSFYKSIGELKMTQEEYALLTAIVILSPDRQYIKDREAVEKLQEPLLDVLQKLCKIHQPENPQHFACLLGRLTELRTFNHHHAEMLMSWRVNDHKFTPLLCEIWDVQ
Summary of the method: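 HEK293T protein-fragment complementation assay: FXR and SRC-1 coactivator are fused to reporter fragments, and their interaction restores a fluorescent reporter. Readout was taken 8 h after dosing, with gain of signal fit relative to DMSO.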

[11] = biological target: Nuclear receptor subfamily 1 group I member 2 (Homo sapiens) (UniProt O75469); assay: NVS_NR_hPXR: NovaScreen (NVS) Nuclear Receptor Binding Assay for human Pregnane X Receptor (PXR) (AID 2283365);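 also: a drop in FRET signal versus DMSO baseline means the compound binds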
Nuclear receptor subfamily 1 group I member 2 (Homo sapiens), sequence (O75469 whole entry, looked up): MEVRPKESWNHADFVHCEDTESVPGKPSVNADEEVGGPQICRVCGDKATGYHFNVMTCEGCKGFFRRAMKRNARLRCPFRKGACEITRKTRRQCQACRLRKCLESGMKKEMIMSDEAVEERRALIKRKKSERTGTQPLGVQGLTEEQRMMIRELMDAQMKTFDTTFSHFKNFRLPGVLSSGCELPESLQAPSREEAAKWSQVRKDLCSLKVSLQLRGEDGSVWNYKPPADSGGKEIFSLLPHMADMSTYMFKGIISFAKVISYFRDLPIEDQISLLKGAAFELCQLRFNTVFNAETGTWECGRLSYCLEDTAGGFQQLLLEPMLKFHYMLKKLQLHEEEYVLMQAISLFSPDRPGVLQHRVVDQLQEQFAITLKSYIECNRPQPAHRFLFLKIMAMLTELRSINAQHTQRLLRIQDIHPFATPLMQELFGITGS
Summary of the method: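 Binding was measured by time-resolved fluorescence resonance energy transfer after a 2 h exposure of extracted human PXR protein without cells. Compounds were first tested at 25 uM in duplicate, with concentration series for actives; DMSO defined baseline.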

[12] = biological target: human Adenosine Transporter (Adot), SLC29A1 (gene 2030) (UniProt Q99808); assay: NVS_TR_hAdoT: NovaScreen (NVS) Transporter Assay for human Adenosine Transporter (Adot) (AID 2283368)
Summary of the method: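 U937-derived membranes, cell-free radioligand binding, filter scintillation 1 h after dosing. 25 uM duplicate screen; hits (e.g. 30% inhibition) run in concentration-response up to 50 uM; loss of signal versus DMSO.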

[13] = test system: guinea pig Dopamine Transporter (DAT), gene 100714898; assay: NVS_TR_gDAT: NovaScreen (NVS) Transporter Assay for guinea pig Dopamine Transporter (DAT) (AID 2283369);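 also: active compounds lower bound radioligand signal relative to DMSO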
Summary of the method: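 Test chemicals were incubated 2 h with guinea pig striatal membranes and a radioligand; bound label was separated by filtration and counted. Screening ran at 25 uM, followed by concentration-response testing to a 50 uM maximum.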

[14] = biological target: human Norepinephrine Transporter (NET), SLC6A2 (gene 6530) (UniProt P23975); assay: NVS_TR_hNET: NovaScreen (NVS) Transporter Assay for human Norepinephrine Transporter (NET) (AID 2283377);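 also: cell-free membrane protein extracted from CHO cells expressing human NET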
Summary of the method: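 Radioligand binding to human NET in cell-free CHO-derived protein preparations, read by filter-based scintillation counting 1 hour after dosing. Loss of signal versus DMSO baseline indicated displacement; primary screening in duplicate at 25 uM, actives then titrated.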

[15] = biological target: mouse Estrogen Receptor alpha (Era), Esr1 (gene 13982) (UniProt P19785); assay: NVS_NR_mERa: NovaScreen (NVS) Nuclear Receptor Binding Assay for mouse Estrogen Receptor alpha (Era) (AID 2283378);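 also: hit means loss of bound radioligand signal relative to DMSO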
mouse Estrogen Receptor alpha (Era), Esr1 (gene 13982), sequence (P19785 whole entry, looked up): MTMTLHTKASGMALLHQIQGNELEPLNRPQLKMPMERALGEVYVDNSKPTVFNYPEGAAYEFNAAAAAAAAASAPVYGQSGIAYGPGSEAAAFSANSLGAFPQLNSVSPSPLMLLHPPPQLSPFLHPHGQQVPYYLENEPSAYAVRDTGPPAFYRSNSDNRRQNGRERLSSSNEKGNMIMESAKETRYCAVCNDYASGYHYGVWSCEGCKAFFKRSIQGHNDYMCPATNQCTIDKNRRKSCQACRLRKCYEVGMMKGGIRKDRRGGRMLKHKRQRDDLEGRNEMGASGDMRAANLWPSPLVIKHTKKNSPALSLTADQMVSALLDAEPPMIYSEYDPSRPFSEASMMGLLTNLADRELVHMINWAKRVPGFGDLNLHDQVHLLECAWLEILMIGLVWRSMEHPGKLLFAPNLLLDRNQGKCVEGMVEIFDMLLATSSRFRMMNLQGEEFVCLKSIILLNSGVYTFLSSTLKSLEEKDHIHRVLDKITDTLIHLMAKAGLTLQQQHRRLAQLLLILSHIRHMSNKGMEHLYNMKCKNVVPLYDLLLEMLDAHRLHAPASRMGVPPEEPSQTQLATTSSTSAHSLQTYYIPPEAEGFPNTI
Summary of the method: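 Test chemicals competed against a specific radioligand for binding to cell-free mouse Era. Duplicate wells at 25 uM were read 18 hours later by filter-based radiodetection, with loss of signal against DMSO scored as activity.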

[16] = biological target: Bile acid receptor (Homo sapiens) (UniProt Q96RI1); assay: OT_FXR_FXRSRC1_1440: Odyssey Thera (OT) 24-hour HEK293T Protein-Complementation Assay for Farnesoid X receptor/SRC-1 Co-activator (AID 2283384)
Summary of the method: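 HEK293T cells, 24 h after chemical dosing. FXR–SRC-1 coactivator interaction read as fluorescence from protein-fragment complementation of a split reporter. Gain of signal fitted against DMSO baseline.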

[17] = biological target: Retinoic acid receptor RXR-alpha (Homo sapiens) (UniProt P19793); assay: OT_NURR1_NURR1RXRa_0480: Odyssey Thera (OT) 8-hour HEK293T Protein Complementation Assay for Nurr1/retinoid X receptor (RXR) (AID 2283385)
Summary of the method: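 HEK293T cells expressing Nurr1 and RXRα fused to reporter fragments (protein-fragment complementation); fluorescence measured 8 h after dosing. Gain of signal fitted relative to DMSO.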

[18] = biological target: human Serotonin Transporter (SERT), SLC6A4 (gene 6532) (UniProt P31645); assay: NVS_TR_hSERT: NovaScreen (NVS) Transporter Assay for human Serotonin Transporter (SERT) (AID 2283372)
Summary of the method: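 Radioligand binding to native SERT in human platelet membranes, read by filter-based scintillation counting 1 h after dosing. Primary screen in duplicate at 25 uM; actives followed up in concentration series; loss of signal versus DMSO baseline.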

[19] = biological target: rat Serotonin Transporter (SERT), Slc6a4 (gene 25553) (UniProt P31652); assay: NVS_TR_rSERT: NovaScreen (NVS) Transporter Assay for rat Serotonin Transporter (SERT) (AID 2283375)
Summary of the method: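 Steps: rat forebrain membranes dosed with chemical (25 uM duplicate primary; concentration series for actives); 1 h incubation; labelled ligand bound, filtered, counted by scintillation. Activity scored as signal loss vs DMSO.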

Measured: AC50

Cc1cccc([N+](=O)[O-])c1C
inactive: [1] | [2] | [3] | [4] | [5] | [6] | [7]

CCCCc1ccc2c(n1)[C@@H](c1ccc(OC)cc1C[C@H](C)C(=O)O)[C@H](C(=O)O)[C@H]2c1ccc2c(c1)OCO2
active: [9] 5.46 µM
inactive: [8] | [3] | [5] | [10] | [6] | [7]

CCCCC(CC)COC(=O)CC(C(=O)OCC(CC)CCCC)S(=O)(=O)O (stereo unspecified)
active: [8] 5.89 µM | [11] 1.03 µM | [12] 19.1 µM | [13] 20.6 µM | [9] 0.221 µM | [14] 10.2 µM | [5] 21.3 µM
inactive: [3] | [7]

Cc1oc(-c2ccccc2)nc1CCOc1cccc2c1ccn2CCC(=O)O
active: [1] 11 µM | [9] 2.27 µM | [7] 2.57 µM and 4.49 µM
inactive: [3] | [4] | [5]

Cc1ccccc1Cl
inactive: [15] | [2] | [5] | [10] | [16] | [17] | [6] | [7]
active: [1] 15.7 µM

CC(=O)OCCOCCOCCOC(C)=O
inactive: [3] | [5] | [16] | [17] | [6] | [7]
active: [11] 33.4 µM

CCOC(=O)CCC(=O)OCC
active: [13] 6.93 µM
inactive: [8] | [18] | [15] | [3] | [5] | [6] | [7]

NC(=O)Cn1c(=O)cc(CCN2CCN(c3nccc4sccc34)CC2)c2ccc(F)cc21
inactive: [5] | [10] | [16] | [7]
active: [1] 2.1 µM

FC(F)(F)C(F)(F)C(F)(F)C(F)(F)C(F)(F)C(F)(F)CCI
inactive: [11] | [5] | [6] | [7]
active: [1] 3.3 µM

CN1CCN(Cc2cc(-c3ccc4[nH]c(=O)oc4c3)co2)[C@@H](c2ccc(F)cc2)C1
inactive: [7]
active: [8] 13.2 µM | [1] 5.66 µM | [13] 5.69 µM | [18] 3.37 µM | [19] 2.52 µM | [14] 12.7 µM | [15] 5.79 µM

Reference: PubChem BioAssay (EPA / NIEHS)
